Experimental data taken from PubChem BioAssay (NCI).
About 83,000 compounds went through this panel and 20% of them were active in at least one assay; those are over-represented in the sample as a whole.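 Cell lines were cultured in 96-well plates, exposed to a single compound concentration, and assessed for percent growth 48 hours later.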 Calls of active or inactive are those of the source. Rule for the calls: active = growth percent below 10; inactive = the rest.

Columns and labels:
Assay in all cases: NCI-60 one-dose screen, 48 h (100 = growth as untreated, 0 = no growth, -100 = all killed)
Details in all cases: 10 µM unless noted
T-47D breast = test system: T-47D breast
BT-549 breast = test system: BT-549 breast
MDA-MB-435 melanoma = test system: MDA-MB-435 melanoma
SW-620 colon = test system: SW-620 colon
MCF7 breast = test system: MCF7 breast
HCT-116 colon = test system: HCT-116 colon
HCC-2998 colon = test system: HCC-2998 colon
KM12 colon = test system: KM12 colon

Measured: growth

N#Cc1c(NC(=O)c2cccc(C(F)(F)F)c2F)sc2c1CCC(=O)C2
active: T-47D breast -3.25% | BT-549 breast -22.7% | MDA-MB-435 melanoma -30.5% | SW-620 colon 0.65% | MCF7 breast 2.17% | HCT-116 colon -50.9% | HCC-2998 colon -29.6% | KM12 colon -42.7%

NC(N)=Nc1ccc(Oc2cccc(NC(N)=Nc3ccc(I)cc3F)c2)cc1
inactive: T-47D breast 75.3% | BT-549 breast 87.6% | MDA-MB-435 melanoma 85% | SW-620 colon 89.5% | MCF7 breast 63.3% | HCT-116 colon 90.5% | HCC-2998 colon 102% | KM12 colon 79.3%

CN(C)C(=O)c1cc(-c2ccc3ncnc(NCc4ccccc4)c3c2)cnc1N
inactive: T-47D breast 62% | BT-549 breast 111% | MDA-MB-435 melanoma 99.2% | SW-620 colon 102% | MCF7 breast 77.5% | HCT-116 colon 101% | HCC-2998 colon 102% | KM12 colon 101%

CS(=O)(=O)c1ncc(-c2ccccc2)cn1
inactive: T-47D breast 94.4% | BT-549 breast 93.4% | MDA-MB-435 melanoma 95.2% | SW-620 colon 113% | MCF7 breast 91.9% | HCT-116 colon 96.9% | HCC-2998 colon 104% | KM12 colon 100%

CCCCCc1ccc(S(=O)(=O)Nc2cccc(-c3csc(NC(=O)CCCCCN4CCN(C)CC4)n3)c2)cc1
active: MDA-MB-435 melanoma -33.8% | SW-620 colon -27.1% | MCF7 breast -1.18% | HCT-116 colon -36.2% | HCC-2998 colon -18%
inactive: T-47D breast 43.7% | BT-549 breast 93.5% | KM12 colon 57.4%

O=C(NCc1ncc[nH]1)c1ccc(-c2nc3ccc4[nH]ncc4c3c3c2CCCC3)cc1
inactive: MDA-MB-435 melanoma 14.6% | HCC-2998 colon 12.8%
active: T-47D breast -3.92% | BT-549 breast 0.679% | SW-620 colon 5.4% | MCF7 breast 1.62% | HCT-116 colon -4.57% | KM12 colon 4.99%

CS(=O)(=O)Nc1cc(-c2ccc3ncc(C#N)c(NCc4ccccc4F)c3c2)cnc1Cl
active: T-47D breast 3.78% | BT-549 breast -8.8% | MDA-MB-435 melanoma 6.84% | SW-620 colon 8.38% | MCF7 breast 4.76% | HCT-116 colon 4.1% | HCC-2998 colon -1.68%
inactive: KM12 colon 11.5%

C=CCOc1cccc(/C=C2\SC(=S)N(C3CC(=O)N(c4ccc(Br)cc4)C3=O)C2=O)c1 (stereo not drawn)
inactive: T-47D breast 95.9% | BT-549 breast 109% | MDA-MB-435 melanoma 109% | SW-620 colon 108% | MCF7 breast 90.7% | HCT-116 colon 100% | HCC-2998 colon 115% | KM12 colon 97.6%

C#Cc1nc(C(=O)NCCC(=O)Nc2ccc(NC(=O)c3ccc(/C=C/C(=O)c4nccn4C)cc3)cc2)cs1
active: MCF7 breast 8.54% | HCT-116 colon -33.1% | KM12 colon 9.96%
inactive: T-47D breast 49.3% | BT-549 breast 54.3% | MDA-MB-435 melanoma 27% | SW-620 colon 15.7% | HCC-2998 colon 93.5%

Cc1ccc(NC(=S)NNC(=S)Nc2ccc(C)cc2)cc1
inactive: T-47D breast 101% | BT-549 breast 92.9% | MDA-MB-435 melanoma 102% | SW-620 colon 108% | MCF7 breast 91.1% | HCT-116 colon 106% | HCC-2998 colon 110% | KM12 colon 101%

NS(=O)(=O)c1ccc(Nc2nc(SCc3ccccc3)nc3ccccc23)cc1
inactive: T-47D breast 24.8% | BT-549 breast 66.7% | MDA-MB-435 melanoma 76.8% | SW-620 colon 61% | MCF7 breast 54.3% | HCT-116 colon 53.2% | HCC-2998 colon 83% | KM12 colon 27.8%

N#Cc1cn(Cc2ccc(Cl)cc2Cl)c(C(=O)c2ccc(Br)cc2)c1N
inactive: T-47D breast 87.8% | BT-549 breast 108% | MDA-MB-435 melanoma 95.6% | SW-620 colon 98.8% | MCF7 breast 87.2% | HCT-116 colon 101% | HCC-2998 colon 108% | KM12 colon 99.3%

C=CCN(C)S(=O)(=O)/N=C1\NC(=O)NC1=C(Cl)Cl
inactive: T-47D breast 55.1% | BT-549 breast 89.1% | MDA-MB-435 melanoma 34.4% | MCF7 breast 11.9% | HCC-2998 colon 40.1%
active: SW-620 colon -61.9% | HCT-116 colon 1.54% | KM12 colon 7.25%

COC(=O)c1[nH]nc2c1C1(C(=O)c3cccc4cccc1c34)C(C#N)=C(N)O2 (stereo not drawn)
inactive: T-47D breast 104% | BT-549 breast 124% | MDA-MB-435 melanoma 106% | SW-620 colon 100% | MCF7 breast 84.3% | HCT-116 colon 101% | HCC-2998 colon 106% | KM12 colon 97.8%

O=C(Nc1ccc(Br)cc1)Nc1nc2ccc([N+](=O)[O-])cc2s1
active: T-47D breast -19% | BT-549 breast -21.5% | MDA-MB-435 melanoma -9.22% | SW-620 colon 3.15% | MCF7 breast 1.05% | HCT-116 colon 2.73% | HCC-2998 colon 1.25% | KM12 colon 0.616%

CCc1ccc(SC2c3ccc(N(CC)CC)cc3Oc3nc(N)c(C#N)c(N)c32)cc1 (stereo not drawn)
inactive: BT-549 breast 65.9%
active: T-47D breast -27.3% | MDA-MB-435 melanoma -0.759% | SW-620 colon -24.8% | MCF7 breast -84.9% | HCT-116 colon -83.1% | HCC-2998 colon -83% | KM12 colon -57.9%

CCC1=Cc2cc(OC)ccc2OC12C=Cc1cc(OC)ccc1O2 (stereo not drawn)
active: MDA-MB-435 melanoma -28.5%
inactive: T-47D breast 52.8% | BT-549 breast 75.3% | SW-620 colon 28.3% | MCF7 breast 15.3% | HCT-116 colon 14.2% | HCC-2998 colon 22.9% | KM12 colon 19.3%

CC(=O)O[C@@H]1C(=O)N(c2cnccn2)[C@H]1c1ccccc1[N+](=O)[O-]
active: BT-549 breast -13.3% | MDA-MB-435 melanoma -38.7% | HCT-116 colon -14.2% | KM12 colon -2.26%
inactive: T-47D breast 85.2% | SW-620 colon 20.1% | MCF7 breast 15.5% | HCC-2998 colon 31.5%

CCCCCc1ccc(S(=O)(=O)Nc2cccc(-c3csc(NC(=O)CN4CCN(CCO)CC4)n3)c2)cc1
inactive: T-47D breast 64.5% | BT-549 breast 99.9% | MDA-MB-435 melanoma 44.3% | SW-620 colon 74.3% | MCF7 breast 35.8% | HCT-116 colon 45% | HCC-2998 colon 26.9% | KM12 colon 54%

O=C1[C@H]2Cc3c([nH]c4ccccc34)[C@@H](c3ccc(Cl)cc3)N2C(=O)CN1C1CCN(Cc2ccccc2)CC1
inactive: T-47D breast 55.9% | BT-549 breast 83.9% | MDA-MB-435 melanoma 43.8% | SW-620 colon 62.5% | MCF7 breast 12.6% | HCT-116 colon 33% | HCC-2998 colon 40.3% | KM12 colon 47.7%

O=C(Nc1nc2ccc([N+](=O)[O-])cc2s1)Nc1ccccc1Br
inactive: T-47D breast 33.8% | BT-549 breast 71.7% | MDA-MB-435 melanoma 38.2% | SW-620 colon 39.2% | MCF7 breast 24.8% | HCT-116 colon 18.1% | HCC-2998 colon 37.8% | KM12 colon 15.1%

O=C(CN1CCN(c2cc(=O)n(-c3ccccc3)c3ccccc23)CC1)Nc1ccc(F)cc1
inactive: T-47D breast 30.2% | BT-549 breast 59.1% | MDA-MB-435 melanoma 65.4% | SW-620 colon 91.6% | MCF7 breast 37.9% | HCT-116 colon 58.7% | HCC-2998 colon 94.4% | KM12 colon 72.9%

C=C(C=O)[C@@H]1CC[C@]2(COC(C)=O)CC[C@]3(C)C(CC[C@@H]4[C@@]5(C)CC[C@H](OC(C)=O)C(C)(C)[C@@H]5CC[C@]43C)[C@@H]12 (stereo partly drawn)
active: T-47D breast 4.4% | MDA-MB-435 melanoma -13.6% | SW-620 colon 0.204% | MCF7 breast -33.5% | HCT-116 colon -58.4% | HCC-2998 colon -63% | KM12 colon -40.8%
inactive: BT-549 breast 11.1%

CC1=NC2=NN3C(=NN2C(c2ccccc2)=C1)N=NC(c1ccc(Br)cc1)=C3c1ccc(Br)cc1
inactive: T-47D breast 108% | BT-549 breast 115% | MDA-MB-435 melanoma 110% | SW-620 colon 96.6% | MCF7 breast 94.4% | HCT-116 colon 117% | HCC-2998 colon 112% | KM12 colon 104%

O=C(Nc1nc2ccc([N+](=O)[O-])cc2s1)Nc1ccccc1Cl
inactive: BT-549 breast 36.9% | MDA-MB-435 melanoma 19.6% | SW-620 colon 46.1% | MCF7 breast 55.8% | HCT-116 colon 21.4% | HCC-2998 colon 47.6% | KM12 colon 26.4%
active: T-47D breast -0.208%

CCNC(=O)N1CCc2cc(OC)c(OCCc3ccc(OC)c(N)c3)cc2C1c1cc(C)c(C)cc1C (stereo not drawn)
inactive: T-47D breast 52.6% | BT-549 breast 25.6% | MDA-MB-435 melanoma 17.2% | SW-620 colon 15.7% | MCF7 breast 22.7% | HCT-116 colon 17.3% | HCC-2998 colon 49.2% | KM12 colon 33.8%

NS(=O)(=O)c1ccc(Nc2cc(-c3ccccc3)nc(SCC(=O)c3ccccc3)n2)cc1
inactive: T-47D breast 97.5% | BT-549 breast 97.6% | MDA-MB-435 melanoma 93.4% | SW-620 colon 102% | MCF7 breast 89.5% | HCT-116 colon 101% | HCC-2998 colon 101% | KM12 colon 102%

CCc1cccc2c3c(sc12)C(c1ccc(OC)cc1)C(C#N)=C(/N=C/c1ccc(Cl)cc1)O3 (stereo not drawn)
inactive: T-47D breast 12.9% | BT-549 breast 29.8% | SW-620 colon 39.4% | MCF7 breast 19.3% | HCT-116 colon 13% | HCC-2998 colon 20% | KM12 colon 22.7%
active: MDA-MB-435 melanoma -47.2%

FC(F)(F)c1cc(Nc2cccc(Oc3ccc(NC4=NCCN4)nc3)c2)ccc1Cl
inactive: T-47D breast 23.4% | BT-549 breast 44.7%
active: MDA-MB-435 melanoma -40% | SW-620 colon -75.8% | MCF7 breast -42.5% | HCT-116 colon -48.5% | HCC-2998 colon -58% | KM12 colon -60.4%

COC(=O)C1(C)CCC[C@]2(C)[C@H]3C[C@H]4C(C(C)C)=C[C@]3(CC[C@@H]12)[C@H]1[C@@H]4[C@@H](OC(=O)c2ccco2)CC[C@@H]1OC(=O)c1ccco1 (stereo partly drawn)
inactive: T-47D breast 98.9% | BT-549 breast 99.8% | MDA-MB-435 melanoma 104% | SW-620 colon 102% | MCF7 breast 98.3% | HCT-116 colon 110% | HCC-2998 colon 108% | KM12 colon 105%

O=C(NNc1nc2cc(F)ccc2n2cccc12)c1ccncn1
active: T-47D breast 4.38% | MCF7 breast 7.62%
inactive: BT-549 breast 21.9% | MDA-MB-435 melanoma 31.5% | SW-620 colon 22.7% | HCT-116 colon 18.3% | HCC-2998 colon 53.2% | KM12 colon 23.1%
